Source: PubChem BioAssay (The Scripps Research Institute Molecular Screening Center)
ZTA DNA inh = blocks Epstein-Barr virus ZTA, an EBNA-1 counter-screen | AID 2234 | inhibition, % at 11 µM | ZTA-DNA binding, fluorescence polarization | 0.15% of 320,000 active | P03206; in the data active = inhibition above about 33%
Target sequence (P03206 whole entry, looked up): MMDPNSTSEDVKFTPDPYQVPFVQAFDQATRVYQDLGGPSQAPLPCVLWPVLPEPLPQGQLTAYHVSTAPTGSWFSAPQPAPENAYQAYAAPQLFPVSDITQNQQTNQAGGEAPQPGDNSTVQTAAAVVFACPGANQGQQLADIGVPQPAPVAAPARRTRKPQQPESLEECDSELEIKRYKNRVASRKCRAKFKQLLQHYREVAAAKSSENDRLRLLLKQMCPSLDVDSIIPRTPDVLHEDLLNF
EBNA-1 inhibitor = blocks EBNA-1 binding to DNA; EBNA-1 DNA binding, fluorescence polarization; inhibition, % at 14.8 µM; 0.34% of 300,000 active; in the data active = inhibition above about 28%
PAFAH1B3 FP inh = blocks human PAF acetylhydrolase 1B catalytic subunit 3 | Q15102 | inhibition, % at 3.39 µM | recombinant PAFAH1B3, FP-rhodamine probe, fluorescence polarization | 0.28% of 340,000 active | AID 492972;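 active = inhibition above the screen-wide average of all tested compounds plus 3 SD, cut at about 25% in these data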;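 note: 0% = enzyme with DMSO only and 100% = wells lacking PAFAH1B3 protein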
Target sequence (Q15102 whole entry, looked up): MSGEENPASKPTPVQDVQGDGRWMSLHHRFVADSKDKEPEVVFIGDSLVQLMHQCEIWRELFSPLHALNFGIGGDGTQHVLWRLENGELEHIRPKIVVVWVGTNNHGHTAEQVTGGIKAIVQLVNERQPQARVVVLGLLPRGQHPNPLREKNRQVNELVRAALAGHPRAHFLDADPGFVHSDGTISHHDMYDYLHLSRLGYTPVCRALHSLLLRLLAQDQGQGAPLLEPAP
PAFAH2 FP inh = PAFAH2 (human) inhibition; Q99487; 0.99% of 340,000 active; recombinant PAFAH2, FP-rhodamine activity probe, fluorescence polarization; inhibition, % at 3.39 µM; AID 492956;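 active = inhibition above the mean over all tested compounds plus 3 SD, cut at about 30% in these data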;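 note: inhibitors block probe labeling of enzyme so polarization drops; 0% = enzyme with DMSO and 100% = wells lacking PAFAH2 protein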
PAFAH1B2 inh = inhibitors of human PAFAH1B2 | recombinant PAFAH1B2, FP-rhodamine activity probe, fluorescence polarization | inhibition, % at 3.39 µM | 1.2% of 340,000 active | AID 492953;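 active = inhibition above the mean of all tested compounds plus 3 SD, cut at about 24% in these data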;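 note: 0% = enzyme with DMSO and 100% = wells lacking PAFAH1B2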
Target sequence (P68402 whole entry, looked up): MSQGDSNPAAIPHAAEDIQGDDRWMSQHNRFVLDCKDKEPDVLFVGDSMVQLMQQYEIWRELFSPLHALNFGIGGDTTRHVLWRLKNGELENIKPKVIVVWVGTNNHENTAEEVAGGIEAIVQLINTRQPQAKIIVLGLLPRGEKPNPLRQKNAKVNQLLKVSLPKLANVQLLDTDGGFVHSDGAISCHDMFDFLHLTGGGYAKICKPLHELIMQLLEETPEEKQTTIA
rCAG binder = binds r(CAG) RNA repeats. 1.3% of 370,000 active. inhibition, % at 3 µM. r(CAG) RNA repeat, TO-PRO-1 dye displacement fluorescence;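 active = inhibition above the plate cutoff, the mean of all test compounds on that plate plus 3 SD, cut at about 35% in these data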;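 note: 0% = DMSO alone and 100% = 100 µM mitoxantrone as full dye displacement; higher means more dye released from RNA so lower well fluorescence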
ZTA inh confirm = EBV ZTA DNA binding inhibition, confirmation. Zta-ZRE DNA binding, fluorescence polarization. shares compounds with ZTA DNA inh. inhibition, % at 11.1 µM. 30% of 320 active;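 active = mean inhibition across triplicate runs above the hit threshold derived for the original primary screen, cut at about 33% in these data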;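 note: 0% = Zta with DMSO and 100% = wells lacking Zta protein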
EBNA1 counter = counter-screen for ZTA inhibitors: EBNA-1 DNA binding inhibition; inhibition, % at 14.8 µM; fluorescence polarization; AID 2362; shares compounds with ZTA DNA inh; 320 tested, under 10 active; call rule not given here
PAFAH2 confirm = PAFAH2 (human) inhibition, confirmed; AID 493030; 65% of 2,300 active; shares compounds with PAFAH2 FP inh; inhibition, % at 3.39 µM; recombinant PAFAH2, FP-rhodamine activity probe, fluorescence polarization;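 active = mean inhibition over three repeats above a set limit taken from the earlier primary screen, cut at about 30% in these data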;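 note: inhibitor blocks binding of rhodamine activity probe so polarization falls; 0% = enzyme with DMSO and 100% = wells lacking PAFAH2 protein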
Starred values were filed as active, the others as inactive; . = no result shown; + = active, no number. In the library only some 2.9% were active in any assay of this set; here they are far more common.

SMILES | ZTA DNA inh | EBNA-1 inhibitor | PAFAH1B3 FP inh | PAFAH2 FP inh | PAFAH1B2 inh | rCAG binder | PAFAH2 confirm | others
O=C(COC(=O)c1ccc(O)cc1)Nc1ccc(Cl)cc1C(=O)c1ccccc1 | -0.1 | -1.7 | 0.8 | 63.3* | 2.2 | 8.2 | 60.8*
C[C@]12CCC3C(CC[C@H]4C[C@@H](O)CC[C@]34C)C1C[C@@H](N)[C@@H]2O (some centres undefined) | . | . | 5.0 | -2.2 | 3.0 | 4.4 | .
CCN(CC)c1ccc(N=Cc2c(O)n(-c3ccccc3)c(=O)[nH]c2=O)cc1 | 37.9* | 10.4 | 2.1 | 4.5 | 3.4 | 9.7 | . | ZTA inh confirm=1.2;EBNA1 counter=-4.2
O=C(COc1ccc(Cl)cc1)N1CCN(C2CCCC2)CC1 | 9.5 | -4.3 | 4.1 | 1.1 | -0.9 | -7.7 | .
COC(=O)C1=C(c2ccccc2)C[C@@H]2CC[C@H]1N2C(=O)N1CCCC1 | -16.9 | -2.6 | 9.2 | -0.7 | -4.5 | -3.7 | .
COP(=O)(NC(C)=O)SC (centres undefined) | . | . | -1.7 | 0.0 | 4.7 | 0.2 | .
C[C@H]1CN([C@@H](C)CO)C(=O)CCCn2nncc2CO[C@@H]1CN(C)C(=O)Oc1ccccc1 | . | . | . | . | . | 0.8 | .
O=C(NCCN1CCC2(CC1)C(=O)NCN2c1ccccc1)c1ccc(Cl)c(Cl)c1 | . | . | . | . | . | 1.7 | .
Fc1cccc(-c2ccc3c(c2)CNCc2cnnn2-3)c1 | . | . | . | . | . | 2.8 | .
O=P(NS(=O)(=O)c1ccccc1)(Oc1ccccc1)Oc1ccccc1 | 2.0 | 6.8 | 7.0 | 5.1 | 23.3 | 30.4 | .
CCOc1ccccc1-n1c(O)c(C=Nc2ccc(N(CC)CC)cc2)c(=O)[nH]c1=O | 36.9* | 0.5 | 4.1 | -0.6 | 3.1 | 20.5 | . | ZTA inh confirm=5.4;EBNA1 counter=-0.2
CSc1ccc(C(c2c(O)c3ccccc3oc2=O)c2c(C)n(C)n(-c3ccccc3)c2=O)cc1 (centres undefined) | 5.1 | 7.0 | 10.9 | 39.5* | 2.8 | 13.8 | 27.4
Cc1cccc(NC(=O)COC(=O)c2cc(C)n(C3CC3)c2C)c1 | 4.0 | . | 1.7 | 40.1* | 7.7 | 11.3 | 2.0
CC(C)OC(=O)c1c(N)n(CC2CCCO2)c2nc3ccccc3nc12 (centres undefined) | 8.6 | -2.2 | -3.2 | -3.1 | -2.2 | -5.8 | .
O=c1[nH]c2ccccc2c(=O)n1-c1ccc(Cl)cc1Cl | 34.9* | 2.9 | 2.9 | 5.5 | -4.5 | 0.6 | . | ZTA inh confirm=6.1;EBNA1 counter=-2.0
Cc1ccc(/C=C2\C(=O)NC(=S)N(c3ccc(F)cc3)C2=O)o1 | . | . | -2.3 | 10.8 | 3.4 | 26.1 | .
Cn1c(O)c(/C=C2\N=c3ccccc3=C2CCNC(=S)NC2CC2)c(=O)n(C)c1=O | 9.7 | 5.9 | 6.3 | 4.2 | 56.1* | 5.9 | .
CCc1ccc(NC(=O)CN2CC(c3ccccc3)CC2=O)cc1 (centres undefined) | -3.1 | -5.5 | 7.3 | -2.2 | 1.4 | -7.8 | .
Cc1cc(C)cc(N2C(=O)NC(=O)/C(=C\c3cccn3-c3ccccc3)C2=O)c1 | -1.1 | 8.1 | -5.4 | 46.1* | 17.8 | 10.5 | 33.8*
CCCCOP(=O)(OCCCC)/C(C#N)=C(/C)O | + | -5.8 | 11.7 | -0.8 | 4.6 | 0.8 | . | ZTA inh confirm=0.5;EBNA1 counter=-7.6
COc1cc2[nH]c(=O)n(-c3cccc(Cl)c3)c(=O)c2cc1OC | -9.4 | 2.4 | -4.2 | -2.6 | 2.2 | -2.2 | .
O=C(CN1CC(c2ccccc2)CC1=O)Nc1ccccc1 (centres undefined) | 4.0 | -3.7 | 1.3 | 43.7* | -1.7 | 0.8 | 24.7
O=C(c1cc2c(s1)-c1ccccc1OC2)N1CCC2(CC1)OCCO2 | -11.4 | -11.5 | 1.7 | 30.6* | 3.8 | 0.9 | 18.1
Cc1ccc(N2C(=O)/C(=C/c3ccc(CN(CCC#N)S(C)(=O)=O)o3)C(=O)NC2=S)cc1 | 14.7 | -2.0 | 2.2 | 33.1* | -4.8 | . | .
O=C(CNS(=O)(=O)c1ccc(Br)s1)N1CCC2(CC1)OCCO2 | -6.5 | 0.0 | 7.6 | 35.7* | 10.6 | -0.3 | 18.1
SMILES | ZTA DNA inh | EBNA-1 inhibitor | PAFAH1B3 FP inh | PAFAH2 FP inh | PAFAH1B2 inh | rCAG binder | PAFAH2 confirm | others
CC(C)(C)c1cc([N+](=O)[O-])cc(C(C)(C)C)c1O | -13.4 | -1.9 | . | . | . | 5.8 | .
Cc1cc(/C=C2/C(=O)NC(=O)N(Cc3ccco3)C2=O)c(C)n1-c1ccccc1 | 2.3 | 0.2 | 12.1 | 32.7* | 10.0 | 25.6 | 23.1
CCOP(=O)(OCC)Oc1cc(C)c(N(C)C)c(C)c1 | . | . | 6.7 | 4.4 | 8.2 | -7.3 | .
Oc1ccccc1/C=N/NP(=S)(c1ccccc1)c1ccccc1 | 14.7 | -6.5 | 0.5 | -12.9 | -2.0 | 6.3 | .
O=C(COc1ccccc1)Nc1ccc(Cl)cc1C(=O)c1ccccc1 | 3.5 | 17.3 | -1.7 | -2.5 | -1.4 | -0.2 | .
CC(=O)Nc1ccc(C(=O)OCC(=O)Nc2ccc(Cl)cc2C(=O)c2ccccc2)cc1 | 3.9 | -8.5 | -6.6 | 68.6* | -8.6 | 6.2 | 73.0*
CC(=O)Nc1cc(C(=O)N2CCC3(CC2)OCCO3)ccc1S(=O)(=O)c1ccc(C)cc1 | -4.7 | 0.1 | 9.1 | 7.5 | -3.4 | 2.3 | .
CN(C)c1ccc(/C=C2/C(=O)NC(=O)N(Cc3ccco3)C2=O)cc1 | 11.4 | -0.1 | 10.0 | 8.8 | 0.1 | 26.1 | .
CC(C)(C)C(=O)Cn1c(NCCCl)nc2ccccc21 | -0.9 | -13.5 | 6.5 | 2.7 | 5.8 | 2.5 | .
CN1C(=O)C(=Cc2ccc(SC3CCCCC3)o2)C(=O)N(C)C1=O | -3.9 | -3.6 | -2.2 | 29.7* | 20.1 | 12.8 | 33.2*
NC(Cc1ccccc1)[P+](=O)O (centres undefined) | . | . | . | . | . | 0.9 | .
Cc1c(C(c2ccc(Cl)cc2Cl)c2c(O)c3ccccc3oc2=O)c(=O)n(-c2ccccc2)n1C (centres undefined) | 2.4 | -2.2 | 2.9 | 39.0* | 2.5 | 6.7 | 33.1*
Cc1ccc(S(=O)(=O)Nc2cc(C(=O)N3CCC4(CC3)OCCO4)ccc2N2CCCCC2)cc1 | -6.3 | -5.5 | 3.1 | 59.7* | 7.2 | 4.0 | 49.1*
CCOc1cccc(OCC)c2c(C)[n+](CC3CCCO3)c(C)c1-2 (centres undefined) | -9.0 | -1.3 | 6.3 | 32.4* | 15.2 | . | .
CC(=O)Nc1ccc(C(c2c(O)c3ccccc3oc2=O)c2c(C)n(C)n(-c3ccccc3)c2=O)cc1 (centres undefined) | -2.0 | -2.5 | -1.3 | -3.2 | 0.3 | 5.8 | .
COc1ccc(-c2nc3ccccc3c(=O)o2)cc1 | -1.8 | -9.8 | -2.6 | 78.1* | 2.9 | 6.4 | 70.8*
Cn1cc(C(=O)OCC(=O)NC2CCCC2)c2ccccc21 | 8.8 | . | -0.1 | 58.7* | -1.5 | 0.6 | 37.0*
